Here are results for three compounds from the supplement of paper PMC11628255, “Interference of metal ions on the bioluminescent signal of firefly, Renilla, and NanoLuc luciferases in high-throughput screening assays” (Frontiers in Chemistry, 2024).

For this experiment, the system named is firefly luciferase (FLuc). The experiment in a line: residual bioluminescent signal relative to negative control without GSH; higher = less interference (more residual luciferase signal). The note with it: screening conditions buffer. On the procedure: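 Selected metal salts at 3-4 concentrations tested on purified FLuc, NLuc or RLuc in screening buffer with 0, 0.2 or 2 mM glutathione added; 10 min enzyme pre-incubation at RT, luminescence 10 min after substrate. Signal normalised to negative control without GSH (% N_VALUE); triplicate wells.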

[1] abbreviates: metal salt concentration 1 mM, glutathione 0 mM.
[2] abbreviates: metal salt concentration 1 mM, glutathione 0.2 mM.
[3] abbreviates: metal salt concentration 1 mM, glutathione 2 mM.

± gives the standard deviation of the averaged measurements.

In the case of `O=[N+]([O-])[O-].[Ag+]` [silver nitrate], the residual bioluminescent signal reads like this: (metal salt concentration 0.0001 mM, glutathione 0 mM) 58.4 ± 11%; (metal salt concentration 0.0001 mM, glutathione 0.2 mM) 63.3 ± 6%; (metal salt concentration 0.0001 mM, glutathione 2 mM) 0.242 ± 0.17%; (metal salt concentration 0.000243 mM, glutathione 0 mM) 1.26 ± 0.36%; (metal salt concentration 0.000243 mM, glutathione 0.2 mM) 64.7 ± 3.9%; (metal salt concentration 0.000243 mM, glutathione 2 mM) 0.483 ± 0.34%. Also, the residual bioluminescent signal (metal salt concentration 0.0005 mM, glutathione 0 mM) stood at 0.58 ± 0.43%; the residual bioluminescent signal (metal salt concentration 0.0005 mM, glutathione 0.2 mM) is 61.9 ± 10%; the residual bioluminescent signal (metal salt concentration 0.0005 mM, glutathione 2 mM) was 0.58 ± 0.29%; the residual bioluminescent signal under setting [1] was 0.435 ± 0.38%; the residual bioluminescent signal under setting [2] turned out to be 0.918 ± 0.47%; the residual bioluminescent signal under setting [3] came to 0.531 ± 0.3%.

With `O=[N+]([O-])[O-].O=[N+]([O-])[O-].[Cu+2]` [copper(II) nitrate], the residual bioluminescent signal was found to be 84.5 ± 15% (metal salt concentration 0.05 mM, glutathione 0 mM); 54.9 ± 3.8% (metal salt concentration 0.05 mM, glutathione 0.2 mM); 0.483 ± 0.17% (metal salt concentration 0.05 mM, glutathione 2 mM); 86.3 ± 9.3% (metal salt concentration 0.125 mM, glutathione 0 mM); 19.4 ± 1.1% (metal salt concentration 0.125 mM, glutathione 0.2 mM); 0.531 ± 0.34% (metal salt concentration 0.125 mM, glutathione 2 mM). In addition, the residual bioluminescent signal was 65.3 ± 11% (metal salt concentration 0.2 mM, glutathione 0 mM); 5.12 ± 2% (metal salt concentration 0.2 mM, glutathione 0.2 mM); 0.628 ± 0.44% (metal salt concentration 0.2 mM, glutathione 2 mM); 0.628 ± 0.47% under setting [1]; 0.338 ± 0.17% under setting [2]; 0.435 ± 0.25% under setting [3].

`O=[N+]([O-])[O-].O=[N+]([O-])[O-].[Zn+2]` [zinc nitrate]: the residual bioluminescent signal (metal salt concentration 0.5 mM, glutathione 0 mM) stood at 100 ± 3.4%; the residual bioluminescent signal (metal salt concentration 0.5 mM, glutathione 0.2 mM) is 29.7 ± 6%; the residual bioluminescent signal (metal salt concentration 0.5 mM, glutathione 2 mM) is 0.435 ± 0.25%; the residual bioluminescent signal under setting [1] was determined as 1.06 ± 0.55%; the residual bioluminescent signal under setting [2] is 0.918 ± 0.74%; the residual bioluminescent signal under setting [3] was 0.387 ± 0.17%. The residual bioluminescent signal by setting is: (metal salt concentration 1.20 mM, glutathione 0 mM) 0.387 ± 0.17%; (metal salt concentration 1.20 mM, glutathione 0.2 mM) 0.676 ± 0.36%; (metal salt concentration 1.20 mM, glutathione 2 mM) 0.676 ± 0.36%; (metal salt concentration 2.5 mM, glutathione 0 mM) 0.58 ± 0.29%; (metal salt concentration 2.5 mM, glutathione 0.2 mM) 0.87 ± 0.43%; (metal salt concentration 2.5 mM, glutathione 2 mM) 0.338 ± 0.34%.
